Only some compounds are listed: those with a hit (about 4.8% of all), similar ones and a draw of the others.
S2 tox: Viability Counterscreen for Primary qHTS for Inhibitors of ATXN expression. 0.49% of 400,000 active. Potency, µM (titrated, usually from 56.7 µM), usual class: cytotoxic. S2 cells (HEK-293 line with an ATXN2-luciferase reporter) viability, CellTiter-Fluor protease fluorescence, 24 h; further: nearly all actives have a fitted effect of over 40% in size
DRD3 antagonist: qHTS of D3 Dopamine Receptor Antagonist: qHTS; D(3) dopamine receptor (Homo sapiens), P35462; max response, negative = inhibition, %; 2.5% of 360,000 active; D3R cells, DiscoveRx beta-arrestin luminescence, antagonist mode; stronger effect = lower value; in the data active means max response below about -50%; inconclusive means no clear call, values can overlap the other calls
Target sequence (P35462 whole entry, looked up): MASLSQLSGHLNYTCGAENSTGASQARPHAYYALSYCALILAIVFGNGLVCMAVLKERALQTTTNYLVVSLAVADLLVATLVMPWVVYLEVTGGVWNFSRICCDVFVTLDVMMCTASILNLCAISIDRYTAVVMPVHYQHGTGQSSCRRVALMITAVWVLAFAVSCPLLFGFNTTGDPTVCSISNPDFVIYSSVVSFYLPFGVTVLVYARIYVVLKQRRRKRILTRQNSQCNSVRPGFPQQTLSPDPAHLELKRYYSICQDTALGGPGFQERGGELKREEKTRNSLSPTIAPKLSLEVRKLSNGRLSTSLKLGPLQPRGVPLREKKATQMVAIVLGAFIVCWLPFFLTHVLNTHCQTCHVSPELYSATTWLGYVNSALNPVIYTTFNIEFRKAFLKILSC
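Cells expressing the human receptor were seeded at 1500 cells/well, incubated overnight at 37 degrees C in 5% CO2, then exposed to library compounds with dopamine controls for 90 minutes at 37 degrees C before luminescent detection.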
TGFb inhibitor: qHTS for Inhibitors of TGF-b. HepG2 CAGA-GFP TGF-b/SMAD3 reporter, GFP fluorescence, 18 h; TGF-beta stimulated, 500 pg/mL final. Potency, µM (titrated, usually from 46.1 µM), usual class: inhibitors. 1.2% of 410,000 active. AID 588855, 2011; further: nearly all actives have a fitted effect of over 65% in size
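Read-out: total well GFP (ex488/em500-530) summed from mean per-cell fluorescence. Cells: HEPG2 CAGA-GFP, 1% FBS DMEM, 18 h at 37 degrees C with 500 pg/mL final TGF-beta. Unstimulated wells served as the full-inhibition control; stimulated DMSO wells = 0%.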
DRD3 agonist: qHTS of D3 Dopamine Receptor Agonist: qHTS; 0.58% of 410,000 active; D3R DiscoveRx beta-arrestin cells, luminescence, 90 min; D(3) dopamine receptor (Homo sapiens), P35462; max activation, %; AID 652048, 2013; in the data active means max activation above about 30%
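Cells at 1500/well, incubated overnight, then treated with pinned compounds (dopamine as control) for 90 min at 37 degrees C. DiscoveRx reagent added for 30 - 60 minutes at room temperature; luminescence read.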
ATXN2 expr inh: Primary qHTS for Inhibitors of ATXN expression; HEK-293 ATXN2-luciferase reporter, luminescence, 24 h; Potency, µM (titrated, usually from 57 µM), actives largely listed as inhibitors; 0.72% of 360,000 active; further: nearly all actives have a fitted effect of over 55% in size
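ATXN2-luciferase reporter cells (luciferase flanked by upstream and downstream ATXN2 gene portions) were treated 24 h at 37 °C with compounds at up to 57 uM. SteadyGlo luminescence gave expression; GF-AFC fluorescence gave viability.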
HepG2 viability: qHTS for Inhibitors of TGF-b: Cytotox Counterscreen. AID 588856, 2011. Potency, µM (highest dose often 46.1 µM), usual class: cytotoxic. HepG2 CAGA-GFP viability, ATP luminescence, 18 h. 0.76% of 410,000 active
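CellTiter-Glo luminescence gave cytotoxicity after 18 hours at 37 degrees C. The cells were HepG2 CAGA-GFP in 1% FBS DMEM, stimulated with 500 pg/mL TGF-beta after compound addition. %Activity was normalised to no-cell wells (complete cell-killing) and DMSO (no toxicity), and curves were fitted and classified.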
A number is an active result; - = inactive; ? = inconclusive; . = not tested or not shown; ! = not confirmed by another sample. Unless noted, the call rests on the fitted dose curve; in most records, active means well fitted curve in the direction sought with a large enough effect; inconclusive means small, poorly fitted or top-dose-only effect, or another doubt; inactive means no such curve, though single readings can be large; an effect the other way counts as inactive or inconclusive.

SMILES	S2 tox	DRD3 antagonist	TGFb inhibitor	DRD3 agonist	ATXN2 expr inh	HepG2 viability
CCCN(CCC)CCNC(=O)C1CCCN(S(=O)(=O)c2ccc3c(c2)oc(=O)n3C)C1 (stereo not given)	-	-	-	46	-	-
COc1ccccc1Cc1nc2ccccc2nc1SCC(=O)N1CCN(c2ccccc2)CC1	.	.	-	-	.	-
CC(C)C[C@H](NC(=O)OC(C)(C)C)c1nnc(SCc2ccccc2)o1	-	-	-	-	-	-
CCn1c(C)nnc1SCC(=O)Nc1ccc(OC)cc1	-	-	-	-	.	6.3µM
CC1CCC(NC(=O)Cn2c3c(c(-c4ccccc4Cl)cc2=O)CCC3)CC1 (stereo not given)	?	-77	-	-	-	-
Cc1ccc(Cn2c(Cc3ccccc3)nc3ccccc32)cc1	?	-	?	-	?	16µM!
Oc1ccc(CN2CCN(Cc3ccccc3)CC2)c2cccnc12	-	-58.1	?	-	-	-
CCOC(=O)CNS(=O)(=O)c1cc(-c2nnc(Nc3cccc(O)c3)c3ccccc23)ccc1C	.	.	-	-	.	11.2µM
O=C(CN1C(=O)COc2ccc(S(=O)(=O)N3CCOCC3)cc21)NCc1ccc(Cl)cc1	.	.	?	-	.	-
Cc1c(OCC(=O)NCc2ccccn2)ccc2c(-c3ccccc3)cc(=O)oc12	-	-	-	-	-	-
CCCCCCCCN1C(=O)[C@H](CC(=O)NCCc2ccccc2OC)C[C@@]2(C(=O)OCC)CCCC=C12	22µM	-	.	-	?	.
O=C(NC(c1ccc(Cl)cc1)c1cccnc1)C1CCN(CCOc2ccc(Cl)cc2Cl)CC1 (stereo not given)	.	?	?	-	?	-
Cc1snc(S(=O)(=O)/C(C#N)=N/Nc2ccc(C(F)(F)F)cc2)c1C#N	-	-91	10µM	-	-	-
COc1ccc(CNCCC(c2ccccc2)c2ccc(OC(C)C)cc2)cc1OC (stereo not given)	-	-	?	-	-	-
CCc1ccc(NC(=O)Cn2c(=O)n(CC3CCCO3)c(=O)c3cc(OC)c(OC)cc32)cc1 (stereo not given)	-	.	-	-	-	-
CCNC(=O)N(C)[C@H]1C[C@H]2c3[nH]c4ccccc4c3CCN2C[C@H]1[C@H](C)O	-	-	-	-	-	-
O=C(CN1CCC(n2nnc3cc(F)ccc32)CC1)Nc1ccc2c(c1)CCC2	-	-76.0	-	-	-	-
COc1ccc(Br)cc1CNc1ccc2[nH]c(=O)[nH]c2c1	-	-	-	-	-	-
CCc1cc2c(cc3c(=O)n(CC(=O)NCc4cc(Br)ccc4OC)ncn32)s1	.	.	-	-	.	-
Brc1ccc(CNc2nc3ccccc3n2CCN2CCCCC2)cc1	?	?	?	-	-	-
CCOC(=O)C1=C(C)c2ccccc2OC1(CC)C(=O)OCC (stereo not given)	-	-	-	-	-	-
COc1ccc(CC(N)c2csc(Nc3ccccn3)n2)cc1 (stereo not given)	?	?	?	-	?	-
N#Cc1ccccc1Cn1cc(/C=C/[N+](=O)[O-])c2ccccc21	.	-	4.47µM	-	?	7.08µM
O=[N+]([O-])c1cc(Cl)ccc1NCCNc1ncc(C(F)(F)F)cc1Cl	-	-	-	-	-	-
Cc1ccc(NC(=O)Cn2nnc(C(=O)Nc3ccc(C)c(C)c3)c2N)cc1	-	-66.0	-	-	-	-
SMILES	S2 tox	DRD3 antagonist	TGFb inhibitor	DRD3 agonist	ATXN2 expr inh	HepG2 viability
CCN(CCNC(=O)C1CCCN(S(=O)(=O)c2cnc[nH]2)C1)c1ccccc1 (stereo not given)	-	-	-	-	-	-
CN(C)c1ccc(/C=C/c2cc[n+](C)c3ccc4ccccc4c23)cc1	.	.	2µM	.	.	-
COc1ccccc1CNC(=O)C1CCN(S(=O)(=O)c2c(C)noc2/C=C/c2c(C)cc(C)cc2C)CC1	.	.	-	-	.	-
CCOc1cc(C2CC(=O)Nc3nc(SCc4ccccc4)[nH]c(=O)c32)ccc1O (stereo not given)	-	.	-	-	-	-
COC(=O)C1CCN(Cc2cc(=O)oc3cc(OC)ccc23)CC1	-	-	-	34	-	-
CN1C(=O)c2ccccc2Sc2ccc(NC(=O)N3CCN(c4ccc(F)cc4)CC3)cc21	.	.	?	-	.	-
Nc1nnnn1/N=C/c1ccc(N2CCCCC2)c([N+](=O)[O-])c1	-	-54	-	-	-	-
O=C(N/N=C/c1ccc([N+](=O)[O-])o1)c1ccncc1	-	-	?	-	?	-
Cc1ccc(S(=O)(=O)NC(=O)c2ccc(Br)o2)cc1	-	-	-	54	-	-
CN(C)C(=O)c1ccc(N=Nc2c(O)c3ccccc3[nH]c2=O)cc1	?	-	-	-	-	11µM
COc1cccc(-n2nc(C#N)c(Cl)cc2=O)c1	32µM	-87	6.3µM	-	22µM	18µM
Cc1ccc(Cn2c(CN3CCN(C(=O)c4ccco4)CC3)nc3c2c(=O)n(C)c(=O)n3C)cc1	-	-	-	37	-	-
COc1ccccc1CNc1nc2cc(-c3ccc(OC)c(OC)c3)sc2c(=O)n1C	-	-	?	-	-	-
Cc1ccc(NC(=O)c2ccc(N(Cc3ccccc3)S(C)(=O)=O)cc2)cc1	?	.	?	-	?	-
NS(=O)(=O)c1ccc(CCNc2nc3c(-c4cccc(F)c4)nnn3c3ccc(Cl)cc23)cc1	-	.	?	-	-	8.9µM
COc1ccc(CNC(=O)Cn2ccc3cc(S(=O)(=O)N4CCCCC4)ccc32)cc1OC	-	.	?	-	-	-
CCN(Cc1ccccc1)S(=O)(=O)c1ccc(C(=O)Nc2nnc(C3CC3)o2)cc1	-	-	-	-	20µM	-
Cc1cc(C)c(S(=O)(=O)N2CCC(N3CCN(Cc4ccc(F)cc4)C(=O)C3=O)CC2)c(C)c1	-	.	-	-	-	-
Cc1ccc(C(=O)CC2(O)C(=O)N(Cc3ccccc3)c3ccc(Br)cc32)cc1 (stereo not given)	.	.	?	-	.	-
CCCCOc1ccc(S(=O)(=O)Nc2cccc(-c3ccc(N4CCOCC4)nn3)c2)cc1	?	.	?	-	-	-
COc1ccc2c(CN3CCCC3)cc(=O)oc2c1	-	-	-	-	-	-
C(=C\c1ccccc1)/CN1CCN(C(c2nnnn2-c2ccc3c(c2)OCCO3)C2CC2)CC1 (stereo not given)	?	?	?	41	-	-
Cc1csc2nc(-c3cccc(NC(=O)C(C)C)c3)cn12	.	.	-	-	.	-
C=CCc1cc(OC)ccc1OCCOCCN1CCc2ccccc2C1	-	-87.5	?	-	-	-
O=[N+]([O-])c1cccc(-c2cc3ccccc3[nH]2)c1	-	-	-	-	-	-
CCOc1ccccc1NC(=O)c1ccc(CN2CCc3ccccc3C2)cc1	-	-70	-	-	-	-

Screening results as filed in PubChem.
